Results on seven molecules are retold here after PubChem BioAssay (EPA / NIEHS).

Read-out in assay [1]: Human Leukocyte Antigen - DR isotype (HLADR), HLA-DRA (gene 3122)
Put plainly: BSK_BE3C_HLADR: BioMAP Diversity Plus: BE3C Assay for Human Leukocyte Antigen - DR isotype (HLADR) Biomarker Activity (AID 2283032). Conditions: primary human bronchial epithelial cells; actives raise or lower the signal. The essentials: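 Human primary bronchial epithelial cells in the BE3C system were exposed to chemicals for 24 h, after which HLA-DR levels were quantified by ELISA. Activity was fitted bidirectionally, gain or loss of signal, against DMSO as negative control and baseline.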

Read-out in assay [2]: Interferon-gamma inducible Protein 10 (IP10), CXCL10 (gene 3627)
The assay can be described thus: BSK_BE3C_IP10: BioMAP Diversity Plus: BE3C Assay for Interferon-gamma inducible Protein 10 (IP10) Biomarker Activity (AID 2283034). Conditions: primary human bronchial epithelial cells; actives raise or lower the signal. The essentials: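 Human primary bronchial epithelial cells were exposed to chemicals for 24 hours, after which IP-10 levels were measured by ELISA. Data were fitted bidirectionally against DMSO, which served as the negative control and activity baseline.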

Read-out in assay [3]: Monokine induced gamma interferon (MIG), CXCL9 (gene 4283)
The assay can be described thus: BSK_BE3C_MIG: BioMAP Diversity Plus: BE3C Assay for Monokine induced gamma interferon (MIG) Biomarker Activity (AID 2283035). Conditions: primary human bronchial epithelial cells; actives raise or lower the signal. The essentials: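 ELISA read-out of MIG in human lung bronchial epithelial primary cultures, 24 h post-dosing. Bidirectional curve fit vs DMSO baseline.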

Read-out in assay [4]: Transforming growth factor beta 1 (TGFb1), TGFB1 (gene 7040)
Put plainly: BSK_BE3C_TGFb1: BioMAP Diversity Plus: BE3C Assay for Transforming growth factor beta 1 (TGFb1) Biomarker Activity (AID 2283036). Conditions: primary human bronchial epithelial cells; actives raise or lower the signal. In outline: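 Human primary bronchial epithelial cells (BE3C system) were dosed with chemical and TGF-b1 levels measured by ELISA at 24 h. Activity was fitted bidirectionally relative to DMSO negative control as baseline.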

Read-out in assay [5]: Plasminogen activator inhibitor-1 (PAI1), SERPINE1 (gene 5054)
The assay can be described thus: BSK_BE3C_PAI1: BioMAP Diversity Plus: BE3C Assay for Plasminogen activator inhibitor-1 (PAI1) Biomarker Activity (AID 2283037). Conditions: primary human bronchial epithelial cells; actives raise or lower the signal. The essentials:
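Human primary bronchial epithelial cells were exposed to chemical for 24 h, then PAI-1 was quantified by ELISA. Activity was fitted bidirectionally relative to the DMSO negative control baseline.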

Read-out in assay [6]: urokinase plasminogen activator (uPA), PLAU (gene 5328)
Put plainly: BSK_BE3C_uPA: BioMAP Diversity Plus: BE3C Assay for urokinase plasminogen activator (uPA) Biomarker Activity (AID 2283038).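 Note: uPA protein level quantified by ELISA in cell cultures; uPA read one day after compound addition.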 Conditions: primary human bronchial epithelial cells; actives raise or lower the signal. The essentials: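 Bronchial epithelial cells (human, primary); chemical 24 h; uPA by ELISA; bidirectional fit vs DMSO. SRB (0.1%, after 10% TCA fixation, 560 nm) in parallel cultures for cytotoxicity.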

Read-out in assay [7]: Urokinase-type plasminogen activator receptor (uPAR), PLAUR (gene 5329)
The assay can be described thus: BSK_BE3C_uPAR: BioMAP Diversity Plus: BE3C Assay for Urokinase-type plasminogen activator receptor (uPAR) Biomarker Activity (AID 2283039).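 Note: cells exposed to compound for one day before measurement.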 Particulars: primary human bronchial epithelial cells; actives raise or lower the signal. In outline:
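Primary human bronchial epithelial cells were dosed with chemical and harvested 24 h later; uPAR was quantified by ELISA. Activity was fitted bidirectionally against DMSO as negative control and baseline.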

Read-out in assay [8]: Interleukin-6 (IL6), IL6 (gene 3569)
Put plainly: BSK_CASM3C_IL6: BioMAP Diversity Plus: CASM3C Assay for Interleukin-6 (IL6) Biomarker Activity for (AID 2283040). Conditions: primary human coronary artery smooth muscle cells; actives raise or lower the signal.

Read-out in assay [9]: Tissue plasminogen activator (tPA), PLAT (gene 5327)
The assay can be described thus: BSK_BE3C_tPA: BioMAP Diversity Plus: BE3C Assay for Tissue plasminogen activator (tPA) Biomarker Activity (AID 2283041).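 Note: tPA level quantified by ELISA one day after compound addition.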 Particulars: primary human bronchial epithelial cells; actives raise or lower the signal. In outline:
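Human primary bronchial epithelial cells were dosed with chemical and tPA biomarker levels measured by ELISA 24 hours later. Activity was fitted bidirectionally against DMSO as negative control and baseline.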

Read-out in assay [10]: Interleukin-8 (IL8), CXCL8 (gene 3576)
Put plainly: BSK_CASM3C_IL8: BioMAP Diversity Plus: CASM3C Assay for Interleukin-8 (IL8) Biomarker Activity (AID 2283042).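 Note: IL-8 protein level quantified by ELISA.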 Conditions: primary human coronary artery smooth muscle cells; actives raise or lower the signal.

Read-out in assay [11]: Human Leukocyte Antigen - DR isotype (HLADR), HLA-DRA (gene 3122)
The assay can be described thus: BSK_CASM3C_HLADR: BioMAP Diversity Plus: CASM3C Assay for Human Leukocyte Antigen - DR isotype (HLADR) Biomarker Activity (AID 2283043).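 Note: cell-surface HLA-DR protein level quantified by ELISA.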 Particulars: primary human coronary artery smooth muscle cells; actives raise or lower the signal.

Read-out in assay [12]: Macrophage colony-stimulating factor (MCSF), CSF1 (gene 1435)
Put plainly: BSK_CASM3C_MCSF: BioMAP Diversity Plus: CASM3C Assay for Macrophage colony-stimulating factor (MCSF) Biomarker Activity (AID 2283044).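 Note: M-CSF protein amount quantified by ELISA after 24 h exposure.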 Conditions: primary human coronary artery smooth muscle cells; actives raise or lower the signal.

Read-out in assay [13]: Low-density lipoprotein receptor (LDLR), LDLR (gene 3949)
The assay can be described thus: BSK_CASM3C_LDLR: BioMAP Diversity Plus: CASM3C Assay for Low-density lipoprotein receptor (LDLR) Biomarker Activity (AID 2283045).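 Note: LDLR protein level on the cell surface quantified by ELISA.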 Conditions: primary human coronary artery smooth muscle cells; actives raise or lower the signal.

Read-out in assay [14]: Monocyte Chemoattractant Protein-1 (MCP1), CCL2 (gene 6347)
The assay can be described thus: BSK_CASM3C_MCP1: BioMAP Diversity Plus: CASM3C Assay for Monocyte Chemoattractant Protein-1 (MCP1) Biomarker Activity (AID 2283046).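 Note: MCP-1 level quantified by ELISA 24 h after dosing.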 Particulars: primary human coronary artery smooth muscle cells; actives raise or lower the signal.

The nature of assay [15]: BSK_CASM3C_Proliferation: Cell Proliferation Assessment in the BioMAP Diversity Plus: CASM3C Assay (AID 2283047).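 Note: sulforhodamine B total protein stain as relative cell number at 560 nm; sub-confluent cells exposed 48 h before staining; fitted both ways against DMSO so gain or loss of cell number.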 Conditions: primary human coronary artery smooth muscle cells.
Read-out in assay [16]: Monokine induced gamma interferon (MIG), CXCL9 (gene 4283)
The assay can be described thus: BSK_CASM3C_MIG: BioMAP Diversity Plus: CASM3C Assay for Monokine induced gamma interferon (MIG) Biomarker Activity (AID 2283048). Conditions: primary human coronary artery smooth muscle cells; actives raise or lower the signal.

Read-out in assay [17]: serum amyloid A (SAA), SAA1 (gene 6288)
The assay can be described thus: BSK_CASM3C_SAA: BioMAP Diversity Plus: CASM3C Assay for serum amyloid A (SAA) Biomarker Activity (AID 2283049).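 Note: SAA protein level quantified by ELISA.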 Particulars: primary human coronary artery smooth muscle cells; actives raise or lower the signal.

A short description of assay [18]: BSK_CASM3C_SRB: Viability Assessment in the BioMAP Diversity Plus: CASM3C Assay (AID 2283050).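 Note: total protein by SRB staining as cytotoxicity measure in parallel cultures.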 Conditions: primary human coronary artery smooth muscle cells.
Read-out in assay [19]: Thrombomodulin, THBD (gene 7056)
The assay can be described thus: BSK_CASM3C_Thrombomodulin: BioMAP Diversity Plus: CASM3C Assay for Thrombomodulin Biomarker Activity (AID 2283051).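 Note: thrombomodulin protein level measured by ELISA 24 h after dosing.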 Conditions: primary human coronary artery smooth muscle cells; actives raise or lower the signal.

Read-out in assay [20]: Vascular cell adhesion molecule 1 (VCAM1), VCAM1 (gene 7412)
Put plainly: BSK_4H_VCAM1: BioMAP Diversity Plus: 4H Assay for Vascular cell adhesion molecule 1 (VCAM1) Biomarker Activity (AID 2283033).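 Note: cell-surface VCAM-1 protein measured by ELISA.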 Conditions: primary human endothelial cells (HUVEC); actives raise or lower the signal. The essentials:
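Primary human umbilical vein endothelial cells were exposed to chemicals for 24 h, after which VCAM-1 was quantified by ELISA. Responses were fitted bidirectionally against DMSO as negative control and activity baseline.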

The source made the active and inactive calls. Rule for the calls: active = hit-call score of the fitted dose curve at least 0.9, where 1 is the maximum; inactive = score below 0.9.

Turning to `Nc1nc(N)c2nc(CNc3ccc(C(=O)N[C@@H](CCC(=O)O)C(=O)O)cc3)cnc2n1`, the outcome in [1], in assay [2], in [3], in assay [4], in assay [5] and in assay [6] was inactive. Besides, the result in assay [7], in assay [8], in assay [9], in [10], in [11] and in assay [12] was inactive. The outcome in assay [13], in assay [14], in [15], in [16], in [17] and in assay [18] was inactive. Besides, in [19], the result was inactive.

Regarding `Clc1cc(Cl)c(Cl)cc1Cl`, the result in assay [1], in [20], in assay [2], in assay [3], in [5] and in assay [6] was inactive. The outcome in [7], in [8], in assay [9], in [10], in assay [11] and in [12] was inactive. Besides, the outcome in assay [13], in [14], in assay [15], in assay [16], in assay [17] and in assay [18] was inactive. Further, the outcome in [19] was inactive.

As for `OC[C@@H](O)[C@@H](O)[C@H](O)[C@H](O)CO`, the result in assay [1], in [2], in assay [3], in [4], in assay [5] and in assay [6] was inactive. The outcome in [7], in assay [8], in assay [9], in assay [10], in [11] and in [12] was inactive. The result in [13], in [14], in assay [15], in [16], in [17] and in assay [18] was inactive. The outcome in assay [19] was inactive.

In the case of `Cc1nc(C)nc(N2C[C@@H](C)N(c3ccnc([C@@H](C)O)n3)[C@@H](C)C2)n1`, the result in assay [1], in assay [2], in assay [3], in [4], in assay [5] and in assay [6] was inactive. Besides, the outcome in assay [7], in assay [8], in [9], in [10], in [11] and in [12] was inactive. Also, the result in assay [13], in [14], in assay [15], in [16], in assay [17] and in assay [18] was inactive. Besides, the outcome in assay [19] was inactive.

On to `CN1CCCC1=O`, for which the outcome in assay [1], in [2], in [3], in assay [4], in assay [5] and in assay [6] was inactive. The outcome in assay [7], in assay [8], in assay [9], in [10], in assay [11] and in [12] was inactive. For the same molecule, the outcome in assay [13], in assay [14], in assay [15], in assay [16], in assay [17] and in assay [18] was inactive. Besides, the outcome in assay [19] was inactive.

As to `COCCOCCOC`, the result in assay [1], in [2], in [3], in assay [4], in assay [5] and in assay [6] was inactive. Further, the result in assay [7], in [8], in [9], in [10], in assay [11] and in assay [12] was inactive. The outcome in assay [13], in assay [14], in assay [15], in [16], in assay [17] and in [18] was inactive. Moreover, in assay [19], the outcome was inactive.

`CCCCCCCCCCCCCCCCCC(=O)O`: the outcome in assay [1], in assay [20], in assay [2], in assay [3], in assay [5] and in [6] was inactive. Also, the result in assay [7], in assay [8], in [9], in assay [10], in assay [11] and in [12] was inactive. Moreover, the result in [13], in assay [14], in [16], in assay [17] and in [19] was inactive. Further, the AC50 in assay [15] is 8.81 µM (active).

The AC50 is the midpoint of the concentration-response curve, whichever way the signal moves.
